For this test, the system named is primary human hepatic stellate cells (donor 1). The experiment in a line: scaled lipid accumulation score (0 = DMSO-like, 1 = nortriptyline-like); higher = stronger HSC inactivation (lipid re-accumulation), active = hit call of the paper. As to conditions: 48 h. The procedure: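 Primary lipid accumulation screen in primary human hepatic stellate cell myofibroblasts (donor 1, passage 8) in 384-well plates. 100 nL of library compound was pin-transferred into 30 µL medium in duplicate, and cells were treated for 48 h. The 'Scaled' score combines distance from plate baseline, toxicity and reproducibility penalties, and is normalised to nortriptyline (positive) and DMSO (negative) controls on each plate. A hit is defined as scaled >0.85 or among the top 3 wells per plate.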

Where [1] appears, read: library stock concentration: 10 mM.
[2] abbreviates: library stock concentration: 1 mM.
Setting [3] is: library stock concentration: 3.33 mM.

The values that follow come from the supplement of paper PMC9135407.

Several values for one entry are separate records, joined by “and”; a condition that tells them apart may be missing. Equal values may be shown once. Where a name gives a salt, the structure may show the parent alone. Out of some 5,800 compounds screened, about 620 (11%) showed activity. This excerpt belongs to a sample that is enriched for actives. Values without a mark were called inactive.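 How the source made its calls: active = score above a cut-off or among the top three wells of a plate; in these data no inactive exceeds 0.85.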 Some results are limits rather than exact numbers.

Turning to `COc1cc(OC)c(C(=O)CCCCN2CCC3(CC2)NC(=O)NC3=O)cc1NS(=O)(=O)c1ccc(C(F)(F)F)cc1.Cl`, the “scaled lipid accumulation score” value under setting [1] was 0.941 (active).

`O=C(O)CN(CC(=O)O)Cc1cc2c(cc1O)Oc1cc(O)c(CN(CC(=O)O)CC(=O)O)cc1C21OC(=O)c2ccccc21` [Calcein]: under setting [1], the “scaled lipid accumulation score” value is 0.169. For `COc1ccc2c(c1)c(CC(=O)Oc1ccc(-c3cc(=S)ss3)cc1)c(C)n2C(=O)c1ccc(Cl)cc1`, the “scaled lipid accumulation score” value under setting [2] was not above 0.

On to `COC(=O)[C@H](Cc1ccccc1)NC(=O)/C=C/c1ccc(O)cc1`, for which the “scaled lipid accumulation score” value under setting [2] was 0.011. Turning to `C[C@H](NC(=O)CCc1nc2ccccc2c(=O)[nH]1)c1ccccc1`, the “scaled lipid accumulation score” value is not above -0.009 under setting [3] and not above 0 under setting [1]. Turning to `CCCCCC#CCC#CCC#CCCCCCCC(=O)O` [8,11,14-Eicosatriynoic Acid], the “scaled lipid accumulation score” value under setting [2] was not above 0. On to `CC(C)C[C@H](NC(=O)[C@@H](COC(C)(C)C)NC(=O)[C@H](Cc1ccc(O)cc1)NC(=O)[C@H](CO)NC(=O)[C@H](Cc1c[nH]c2ccccc12)NC(=O)[C@H](Cc1cnc[nH]1)NC(=O)[C@@H]1CCC(=O)N1)C(=O)N[C@@H](CCCNC(=N)N)C(=O)N1CCC[C@H]1C(=O)NNC(N)=O`, for which, where the note is “library stock concentration: 9.6 mM”, the “scaled lipid accumulation score” value is 0.046.

As for `CC(C)C[C@H](NC(=O)[C@@H](COC(C)(C)C)NC(=O)[C@H](Cc1ccc(O)cc1)NC(=O)[C@H](CO)NC(=O)[C@H](Cc1c[nH]c2ccccc12)NC(=O)[C@H](Cc1cnc[nH]1)NC(=O)[C@@H]1CCC(=O)N1)C(=O)N[C@@H](CCCNC(=N)N)C(=O)N1CCC[C@H]1C(=O)NNC(N)=O` [Goserelin acetate], the “scaled lipid accumulation score” value (library stock concentration: 1.6 mM) was not above -0.006. As for `CCCCCCCC(=O)OC[C@H](CO)OC(=O)CCCCCCC` [1,2-Dioctanoyl-sn-glycerol], the “scaled lipid accumulation score” value under setting [2] was 0.009. Same read-out and setting: under `CCCCCCCC(=O)OC[C@H](CO)OC(=O)CCCCCCC` [1,2-Dioctanoyl-SN-glycerol] stands not above -0.021. With `Cc1ccc(NC(=O)c2cccc(N(C)C)c2)cc1NC(=O)c1ccc(O)cc1`, the “scaled lipid accumulation score” value under setting [1] was not above -0.004.

With `COc1ccc(NC(=O)c2ccc(-c3ccc(-c4noc(C)n4)cc3C)cc2)cc1OCCN(C)C`, the “scaled lipid accumulation score” value under setting [1] is 0.491. Consider `Br.Br.CN(C)CCCc1cc(C(=O)Nc2ccc(-c3ccncc3)cc2)ccc1O`, for which the “scaled lipid accumulation score” value under setting [1] is 1.13 (active).

Turning to `CC(C)CCCC(C)N` (stereo not given) [Octodrine], the “scaled lipid accumulation score” value (library stock concentration: 15.5 mM) was 0.024. Turning to `CCC(CC)CC1(C(=O)Nc2ccccc2SC(=O)C(C)C)CCCCC1`, the “scaled lipid accumulation score” value is, setting by setting: under setting [3], not above 0; under setting [1], not above 0.

For `Cc1nc(-c2ccc(C(F)(F)F)cc2)sc1C(=O)NCc1ccc(OC(C)(C)C(=O)O)cc1`, the “scaled lipid accumulation score” value under setting [2] was not above 0. In the case of `CN(C)CCC=C1c2ccccc2COc2ccccc21` [Doxepin hydrochloride], the “scaled lipid accumulation score” value was 0.633. Besides, under setting [1], the “scaled lipid accumulation score” value was 0.495 and 0.707 and 0.72. For the molecule `CN(C)CCC1(c2ccc(Cl)cc2)Cc2ccccc2C(=O)O1` (stereo not given), the “scaled lipid accumulation score” value under setting [1] is 0.575. For `CN(C)CCC=C1c2ccccc2CCc2ccccc21` [Amitriptyline HCl], the “scaled lipid accumulation score” value under setting [3] was 0.187. For the molecule `C(=C/CCN(C)C)(/c1c2cccc1)\c3c(cccc3)CC2.Cl` [Amitriptyline hydrochloride], under setting [1], the “scaled lipid accumulation score” value was 1.11 (active).

Turning to `CN(C)CCC=C1c2ccccc2CCc2ccccc21.Cl` [Amitriptyline HCl], the “scaled lipid accumulation score” value under setting [1] is 0.863 (active). Turning to `CN(C)CCC=C1c2ccccc2COc2ccccc21` [Doxepin], the “scaled lipid accumulation score” value under setting [1] was 0.731. As to `CN(C)CCC=C1c2ccccc2CCc2ccccc21` [Amitriptyline hydrochloride], the “scaled lipid accumulation score” value by setting is: (library stock concentration: 6.4 mM) 0.347; under setting [1], 0.6. For the molecule `CN(C)CC/C=C1/c2ccccc2COc2ccccc21.Cl` [Doxepin hydrochloride], the “scaled lipid accumulation score” value (library stock concentration: 6.3 mM) was 1.34 (active). As for `CN(C)CCC=C1c2ccccc2CCc2ccccc21` [Annoyltin], the “scaled lipid accumulation score” value under setting [1] is 0.841. With `CN(C)CCC=C1c2ccccc2CCc2ccccc21` [Amitryptiline hydrochloride], the “scaled lipid accumulation score” value is 0.821. Take `CN(C)CC/C=C1/c2ccccc2COc2ccc(CC(=O)O)cc21` [Olopatadine]: the “scaled lipid accumulation score” value (library stock concentration: 5.9 mM) is not above -0.006.

`CN(C)CC/C=C1/c2ccccc2COc2ccc(CC(=O)O)cc21`: the “scaled lipid accumulation score” value under setting [1] was not above 0.

`CN(C)CC/C=C1/c2ccccc2COc2ccc(CC(=O)O)cc21` [Olopatadine HCl]: the “scaled lipid accumulation score” value runs as follows: under setting [3], not above 0; under setting [1], not above 0. In the case of `C[C@H]1[C@H](OC(=O)CCC(=O)O)O[C@@H]2O[C@@]3(C)CC[C@H]4[C@H](C)CC[C@@H]1[C@@]24OO3`, the “scaled lipid accumulation score” value under setting [1] is not above 0. Take `C[C@H]1[C@H](OC(=O)CCC(=O)O)O[C@@H]2O[C@@]3(C)CC[C@H]4[C@H](C)CC[C@@H]1[C@@]24OO3` [Artesunate]: the “scaled lipid accumulation score” value runs as follows: under setting [3], 0.009; (library stock concentration: 5.2 mM) not above 0; under setting [1], not above 0. `C/C=C/C/C=C/CCC(=O)[C@H]1O[C@H]1C(N)=O` [Cerulenin]: the “scaled lipid accumulation score” value was not above 0 under setting [2] and 0.518 (library stock concentration: 22.4 mM). For `CCCCCC(O)C=CC1C=CC(=O)C1CCCCCCC(=O)O` (stereo not drawn) [15-epi Prostaglandin A1], the “scaled lipid accumulation score” value under setting [2] was not above 0.

As to `CCCCCC(O)C=CC1C=CC(=O)C1CCCCCCC(=O)O` (stereo not given) [8-iso Prostaglandin A1], the “scaled lipid accumulation score” value under setting [2] is not above 0.

`N[C@@H](Cc1c[nH]cn1)C(=O)O` [L-Histidine hydrochloride]: under setting [1], the “scaled lipid accumulation score” value is not above -0.07.

`COC1=CC(=O)C=C(OC)C1=O` [2,6-dimethoxyquinone]: the “scaled lipid accumulation score” value under setting [1] was 0.299. For the molecule `CC(C)NCC(O)c1ccc(O)c(O)c1` (single isomer, unassigned; (-)) [(-)-Isoproterenol hydrochloride], the “scaled lipid accumulation score” value was not above 0. Also, under setting [1], the “scaled lipid accumulation score” value is not above -0.055. As for `CC[C@H]1C(=O)OC[C@@H]1Cc1cncn1C` [Isopilocarpine nitrate], the “scaled lipid accumulation score” value under setting [1] is not above 0. With `COc1cccc(OC)c1OCCNCC1CSc2ccccc2O1` (stereo not given) [Benoxathian hydrochloride], the “scaled lipid accumulation score” value under setting [1] was 0.629. As for `CCCn1ncc(-c2ccnc(NC3CC(C)(C)NC(C)(C)C3)n2)c1C`, under setting [1], the “scaled lipid accumulation score” value was 0.86 (active). For `CC1(C)CC(Nc2nccc(-c3cnn(-c4ccccc4)c3)n2)CC(C)(C)N1`, under setting [1], the “scaled lipid accumulation score” value is 0.799 (active).
